Measurements taken from PubChem BioAssay (NCI).
The panel holds about 83,000 compounds, 20% with a hit somewhere; the sample as a whole holds those more often.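 Cells were grown in 96-well plates and exposed to the test compound at a single concentration for 48 hours; results are reported as percent growth, with values below 10 considered active.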 A number with no mark means an inactive call. Active and inactive are the calls of the source.

Experiments:
Experiment in all cases: NCI-60 one-dose screen, 48 h (100 = growth as untreated, 0 = no growth, -100 = all killed)
RPMI-8226 leukemia = details: 10 µM
OVCAR-8 ovarian = details: 10 µM unless noted
OVCAR-5 ovarian = details: 10 µM unless noted
OVCAR-4 ovarian = details: 10 µM unless noted
SK-OV-3 ovarian = details: 10 µM
IGROV1 ovarian = details: 10 µM unless noted
OVCAR-3 ovarian = details: 10 µM unless noted
NCI/ADR-RES ovarian = details: 10 µM unless noted
T-47D breast = details: 10 µM
BT-549 breast = details: 10 µM unless noted
MDA-MB-435 melanoma = details: 10 µM unless noted
SW-620 colon = details: 10 µM unless noted
MCF7 breast = details: 10 µM unless noted
HCT-116 colon = details: 10 µM unless noted
HCC-2998 colon = details: 10 µM unless noted
KM12 colon = details: 10 µM unless noted
HS 578T breast = details: 10 µM unless noted

| SMILES | growth (RPMI-8226 leukemia) | growth (OVCAR-8 ovarian) | growth (OVCAR-5 ovarian) | growth (OVCAR-4 ovarian) | growth (SK-OV-3 ovarian) [%] | growth (IGROV1 ovarian) | growth (OVCAR-3 ovarian) | growth (NCI/ADR-RES ovarian) | growth (T-47D breast) | growth (BT-549 breast) [%] | growth (MDA-MB-435 melanoma) | growth (SW-620 colon) | growth (MCF7 breast) | growth (HCT-116 colon) | growth (HCC-2998 colon) | growth (KM12 colon) | growth (HS 578T breast) |
| --- | --- | --- | --- | --- | --- | --- | --- | --- | --- | --- | --- | --- | --- | --- | --- | --- | --- |
| COc1cc(/C=C2\C(=O)N(c3c(Cl)cccc3Cl)c3ccccc32)cc(OC)c1O | 12.5% | 33.1% | 89.8% | 53.6% | 53.7 | 6.56% (active) | 46% | 38.7% | 51.8% | 33.4 | 35.2% | 31.4% | 25.3% | 15.7% | 44.6% | 28.4% |  |
| COc1cccc(OC)c1OC(=O)c1ccccc1 | 96.1% | 106% | 107% | 97.4% | 106 | 116% | 123% | 105% | 104% |  | 97.5% | 102% | 101% | 103% | 94.3% | 109% | 96.6% |
| O=C1C(N2CCOCC2)=Cc2cccc3cccc1c23 | 105% | 96.1% | 103% | 90.5% | 95.8 | 112% | 101% | 99.8% | 86.6% | 109 | 102% | 98.3% | 66.2% | 94.7% |  | 95.8% | 86.1% |
| NC(=O)c1cc(Cl)ccc1NC(=O)COc1ccccc1 | 44.5% | 60.1% | 80.5% | 101% | 62.8 | 54.5% | 27.2% | 31.4% |  | 43.8 | -56.9% (active) | 35.3% | 30.5% | 31.5% | 83.1% | 38.3% | 54.7% |
| C=C(C)COC(=O)c1ccccc1C(=O)OCC1(C)CO1 (centres undefined) | 110% | 95.6% | 96.8% | 110% | 110 |  | 108% | 101% | 102% | 102 | 106% | 105% | 104% | 105% |  | 112% | 104% |
| NC1=NC(c2ccccc2OS(=O)(=O)c2ccc(Br)cc2)n2c(nc3ccccc32)N1 (centres undefined) | 69.8% | 88.3% | 99% | 110% | 105 | 81.8% | 94.6% |  | 81.2% |  | 73.1% | 96% | 77.3% |  |  | 100% | 101% |
| COc1cccc(C2C3=C(COC3=O)N(CCO)c3cc4c(cc32)OCO4)c1 (centres undefined) | 31.4% | 42.3% | 35.6% | 40.6% | 20.8 | 30.4% | -64.9% (active) | -16.2% (active) | 49.1% | 37.2 | -40.1% (active) | 22.4% | 14.6% | 8.72% (active) | 5.59% (active) | 14.3% | 2.25% (active) |
| Cc1cc(=O)oc2c1ccc1oc(C(=O)c3ccccc3)c(C)c12 | 69.5% | 76.2% | 104% | 66.8% | 109 | 102% | 85.6% | 83.3% | 76.3% | 101 | 95.8% | 92.2% |  | 83.5% |  | 73.2% | 103% |
| Cn1c2ccccc2c2nn(C(=O)c3ccccc3)c(=O)nc21 | 98.7% | 117% | 101% | 125% | 116 | 101% | 122% | 110% |  | 114 | 105% | 100% | 101% | 109% | 107% | 106% | 105% |
| Clc1ccc(C2=Nc3cccc4cccc(c34)N2)cc1Cl | 56.8% | 97.7% | 126% | 32.6% | 98.1 | 71.8% | 86% | 95.8% | 42.2% | 74.2 | 114% | 99% | 50.2% | 93% | 104% | 99.9% |  |
| Clc1ccc2c(N3CCN(c4ccnc(NC5CCCCC5)n4)CC3)ccnc2c1 | 2.01% (active) | 56.6% | 80.8% | 42.3% | 62.7 |  | 53.4% |  | 26.1% | 71.1 | 42.7% | 33.7% | 26.5% | 4.29% (active) | 29.2% | 35.5% | 67.7% |
| N#CCCN1CCN(CCC#N)C1=S | 111% | 98.1% | 101% | 108% | 108 |  | 110% | 102% | 108% | 99.6 |  | 101% | 101% | 101% |  | 109% | 104% |
| c1ccc(-c2nc(N3CCOCC3)c3c4c(sc3n2)CCCCCC4)nc1 | 33.3% | 42.4% | 57.2% | 42.2% | 65.7 | 42.1% | 68.2% | 25.9% | 17.8% | 58.3 | 61.9% | 86.9% |  | 27.7% | 72.7% | 44.7% | 53.4% |
| COc1cccc(OC(=O)c2ccccc2)c1OC(=O)c1ccccc1 | 68.6% | 91.6% | 99.4% | 100% | 90.4 |  | 68.5% |  | 80.2% | 83.4 |  | 40.1% | 47.4% | 51.3% |  | 45.2% | 86.9% |
| Cc1ccc2c(N/N=C\c3ccco3)cc(C)nc2n1 | 64.7% | 69.6% | 80.4% | 46.9% | 98.6 | 49% | 88% |  | 37.4% | 87.7 | 36.6% | 39.5% | 71.8% | 21.5% | 65.4% | 74.8% | 86.3% |
| CCCN1CCN(c2ccc3nc(-c4ccc5nc(-c6ccc(C(F)(F)F)cc6)[nH]c5c4)[nH]c3c2)CC1 | -29.9% (active) | -38% (active) | -25% (active) | -82.5% (active) |  | -83.5% (active) | -96.9% (active) | 74% | 48% | 73.5 | -89% (active) | -82.6% (active) | -77% (active) | -83.3% (active) | -89.8% (active) | -86.4% (active) | 4.6% (active) |
| Cn1c2ccccc2c2nn(Cc3ccccc3)c(=O)nc21 | 101% | 107% | 92.8% | 111% | 105 | 120% | 107% | 109% |  | 110 |  | 99.3% | 95.1% | 109% | 114% | 104% | 106% |
| O=C(CCCCCCC(=O)Nc1ccc2c(c1)/C(=C/c1ccc[nH]1)C(=O)N2)NO | -19.5% (active) | 11.2% | 0.698% (active) | 23.7% | 12.2 | -4.96% (active) | -57.8% (active) | 35.7% | -0.107% (active) | 29.7 | -1.97% (active) | -27% (active) | 17.2% | -36.8% (active) | 3.74% (active) | -14.4% (active) | 9.71% (active) |
| COc1ccc(OC)c2ncccc12 | 94.9% | 103% | 107% | 102% | 96.7 | 106% | 110% | 100% | 100% | 97.4 |  | 99% | 84.8% | 100% | 103% | 99.6% | 107% |
